# Data: the supplement of paper PMC8728848
# The full list was thinned out, with the strongest signals kept by preference.
# Legend:
# Assay in all cases: glycan array binding signal (z-score within array); higher = stronger binding
# Settings in all cases: glycan notation: IUPAC condensed, linker removed
# [1] = target: Gal(b1-3)GalNAc(b1-4)Gal3S(b1-4)Glc
# Method in brief: (§1)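 Glycan array binding is given as a within-array Z-score, which can be read as non-binding when negative. The arrays, 3228 of them, came from the Consortium for Functional Glycomics database and were retained only where the protein sequence was available. Z-scores were averaged across arrays of the same protein sequence at different concentrations or buffers and across linkers.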
# [2] = target: Gal(b1-3)GalNAc(b1-4)[Neu5Ac(a2-3)]Gal(b1-4)Glc
# Method in brief: as §1
# [3] = target: Gal(b1-3)GalNAc(b1-4)[Neu5Gc(a2-3)]Gal(b1-4)Glc
# Method in brief: as §1
# [4] = target: Gal(b1-3)[Neu5Ac(a2-6)]GalNAc(b1-4)Gal(b1-4)Glc
# Method in brief: as §1
# [5] = target: Gal(b1-4)GlcNAc(b1-2)[Gal(b1-4)GlcNAc(b1-4)]Man(a1-3)[Gal(b1-4)GlcNAc(b1-2)Man(a1-6)]Man(b1-4)GlcNAc(b1-4)GlcNAc
# Method in brief: as §1
# [6] = target: Gal(b1-4)GlcNAc(b1-3)Fuc
# Method in brief: as §1
# [7] = target: Glc(a1-3)Glc
# Method in brief: as §1
# [8] = target: Glc(a1-3)Glc(a1-3)Man(a1-2)Man(a1-2)Man(a1-3)[Man(a1-3)[Man(a1-6)]Man(a1-6)]Man(b1-4)GlcNAc
# Method in brief: as §1
# [9] = target: Glc(a1-6)Glc(a1-6)Glc(a1-6)Glc(a1-6)Glc
# Method in brief: as §1
# [10] = target: Glc(a1-6)Glc(a1-6)Glc(a1-6)Glc(a1-6)Glc(a1-6)Glc(a1-6)Glc(a1-6)Glc(a1-6)Glc
# Method in brief: as §1
# [11] = target: Glc(b1-2)Glc
# Method in brief: as §1
# [12] = target: Glc(b1-3)Glc(b1-3)Glc(b1-3)Glc(b1-3)Glc(b1-3)Glc(b1-3)Glc(b1-3)Glc(b1-3)Glc(b1-3)Glc(b1-3)Glc
# Method in brief: as §1
# [13] = target: Glc(b1-4)Glc(b1-4)Glc(b1-4)Glc(b1-4)Glc(b1-4)Glc(b1-4)Glc
# Method in brief: as §1
# [14] = target: Glc(b1-4)Glc(b1-4)Glc(b1-4)Glc(b1-4)Glc(b1-4)Glc(b1-4)Glc(b1-4)Glc(b1-4)Glc
# Method in brief: as §1
# [15] = target: Glc(b1-6)Glc(b1-6)Glc(b1-6)Glc
# Method in brief: as §1
# [16] = target: GlcA(b1-3)GlcNAc(b1-4)GlcA(b1-3)GlcNAc(b1-4)GlcA(b1-3)GlcNAc(b1-4)GlcA(b1-3)GlcNAc(b1-4)GlcA(b1-3)GlcNAc(b1-4)GlcA(b1-3)GlcNAc(b1-4)GlcA(b1-3)GlcNAc
# Method in brief: as §1
# [17] = target: GlcNAc(a1-4)Gal
# Method in brief: as §1
# [18] = target: GlcNAc(b1-2)Man
# Method in brief: as §1
# [19] = target: GlcNAc(b1-4)GlcNAc
# Method in brief: as §1
# [20] = target: Man(a1-2)Man(a1-2)Man(a1-3)[Man(a1-2)Man(a1-3)[Man(a1-2)Man(a1-6)]Man(a1-6)]Man(b1-4)GlcNAc(b1-4)GlcNAc
# Method in brief: as §1
# [21] = target: Man(a1-3)[Man(a1-6)]Man
# Method in brief: as §1
# [22] = target: Neu5Ac(a2-3)Gal
# Method in brief: as §1
# [23] = target: Neu5Ac(a2-3)Gal(b1-3)GalNAc(b1-4)[Neu5Ac(a2-3)]Gal(b1-4)Glc
# Method in brief: as §1
# [24] = target: Neu5Ac(a2-3)Gal(b1-4)[Fuc(a1-3)]GlcNAc(b1-3)Gal
# Method in brief: as §1
# [25] = target: Neu5Ac(a2-3)[GalNAc(b1-4)]Gal(b1-3)GalNAc(b1-4)[Neu5Ac(a2-3)]Gal(b1-4)Glc
# Method in brief: as §1
# [26] = target: Neu5Ac(a2-3)[GalNAc(b1-4)]Gal(b1-4)Glc
# Method in brief: as §1
# [27] = target: Neu5Ac(a2-8)Neu5Ac(a2-3)[Gal(b1-3)GalNAc(b1-4)]Gal(b1-4)Glc
# Method in brief: as §1
# [28] = target: Neu5Ac(b2-3)Gal(b1-4)Glc
# Method in brief: as §1
# [29] = target: Rha(a1-6)Glc
# Method in brief: as §1
# [30] = target: Neu(a2-3)Gal(b1-4)Glc
# Method in brief: as §1
# [31] = target: Neu(a2-6)Gal(b1-4)Glc
# Method in brief: as §1
# [32] = target: Neu5Ac(a2-3)Gal(b1-3)GalNAc(b1-4)Gal(b1-4)Glc
# Method in brief: as §1
# [33] = target: Neu5Ac(a2-3)Gal(b1-3)GlcNAc(b1-3)[Fuc(a1-3)[Gal(b1-4)]GlcNAc(b1-6)]Gal(b1-4)Glc
# Method in brief: as §1
# [34] = target: Neu5Ac(a2-3)Gal(b1-4)[Fuc(a1-3)]GlcNAc6S(b1-3)Gal(b1-4)Glc
# Method in brief: as §1
# [35] = target: Neu5Ac(a2-3)Gal6S(b1-4)[Fuc(a1-3)]GlcNAc6S(b1-3)Gal(b1-4)Glc
# Method in brief: as §1
# [36] = target: Neu5Ac(a2-6)Gal(b1-4)GlcNAc(b1-3)[Neu5Ac(a2-6)Gal(b1-4)GlcNAc(b1-6)]Gal(b1-4)Glc
# Method in brief: as §1
# [37] = target: Neu5Ac(a2-9)Neu5Ac(a2-3)Gal(b1-4)Glc
# Method in brief: as §1
# [38] = target: Neu5Gc(a2-3)Gal(b1-4)Glc
# Method in brief: as §1
# [39] = target: Gal(b1-3)GlcNAc(b1-3)Gal(b1-4)Glc
# Method in brief: as §1
# [40] = target: Neu(a2-3)Gal6S(b1-4)[Fuc(a1-3)]GlcN(b1-3)Gal(b1-4)Glc
# Method in brief: as §1
# [41] = target: Neu5Ac(a2-3)Gal(b1-4)[Fuc(a1-3)]GlcNAc(b1-3)Gal(b1-4)Glc
# Method in brief: as §1
# [42] = target: Neu5Ac(a2-3)Gal6S(b1-4)[Fuc(a1-3)]GlcNAc(b1-3)Gal(b1-4)Glc
# Method in brief: as §1
# [43] = target: Neu5Ac(a2-8)Neu5Ac(a2-8)Neu5Ac(a2-8)Neu5Ac(a2-8)Neu5Ac(a2-8)Neu5Ac(a2-8)Neu5Ac
# Method in brief: as §1
# [44] = target: Neu5Ac(a2-8)Neu5Ac(a2-8)Neu5Ac(a2-8)Neu5Ac(a2-8)Neu5Ac(a2-8)Neu5Ac(a2-8)Neu5Ac(a2-8)Neu5Ac(a2-8)Neu5Ac
# Method in brief: as §1
# [45] = target: Neu5Ac(a2-8)Neu5Ac(a2-8)Neu5Ac(a2-8)Neu5Ac(a2-8)Neu5Ac(a2-8)Neu5Ac(a2-8)Neu5Ac(a2-8)Neu5Ac(a2-8)Neu5Ac(a2-8)Neu5Ac(a2-8)Neu5Ac
# Method in brief: as §1
# [46] = target: Neu5Ac9Ac(a2-6)Gal(b1-4)GlcNAc
# Method in brief: as §1
binder,measurement,setting,value
"MIC4-A5 (Toxoplasma gondii), Q9XZH7 (protein) SPDFHDEVECVHTGNIGSKAQTIGEVKRASSLSECRARCQAEKECSHYTYNVKSGLCYPKRGKPQFYKYLGDMTGSRTCDTS",glycan array binding signal (z-score),[1],5.56
same,glycan array binding signal (z-score),[2],5.3
same,glycan array binding signal (z-score),[3],4.89
same,glycan array binding signal (z-score),[4],6.12
same,glycan array binding signal (z-score),[5],3.22
same,glycan array binding signal (z-score),[6],-0.248
same,glycan array binding signal (z-score),[7],-0.306
same,glycan array binding signal (z-score),[8],-0.323
same,glycan array binding signal (z-score),[9],-0.323
same,glycan array binding signal (z-score),[10],-0.323
same,glycan array binding signal (z-score),[11],-0.32
same,glycan array binding signal (z-score),[12],-0.323
same,glycan array binding signal (z-score),[13],-0.323
same,glycan array binding signal (z-score),[14],-0.323
same,glycan array binding signal (z-score),[15],-0.323
same,glycan array binding signal (z-score),[16],-0.323
same,glycan array binding signal (z-score),[17],-0.323
same,glycan array binding signal (z-score),[18],-0.323
same,glycan array binding signal (z-score),[19],-0.323
same,glycan array binding signal (z-score),[20],-0.323
same,glycan array binding signal (z-score),[21],-0.323
same,glycan array binding signal (z-score),[22],-0.323
same,glycan array binding signal (z-score),[23],-0.191
same,glycan array binding signal (z-score),[24],-0.323
same,glycan array binding signal (z-score),[25],-0.323
same,glycan array binding signal (z-score),[26],-0.311
same,glycan array binding signal (z-score),[27],6.1
same,glycan array binding signal (z-score),[28],-0.32
same,glycan array binding signal (z-score),[29],-0.322
"MIC13 (Toxoplasma gondii), A0A125YWL1 (protein) IQLRQHRNGLGVEQSFVSEETDIVGGRISSLQAELDSYCHNRYKQLCDGGNKKFCDKTGVARYGTGIQSQQTAEWRCYFAEVLKPSGRKVQCVDDCGNYFPCLGVVDPNDTFHATAHNQILNFIKDGVEKHCSPFQMAGNNYCQGVLADTVARKDTGTASQKAKAWRCYKKDSLTYEARSICVDNCGGEIECPGGRSETSGELLSQHYTREKELQKVIESQSAPCHDACVATPINPPICADTESLLQSTKRSRAQRFIDDACQKLFNCHCKKDKKFCTTVVARKDRGRAGSQNDAEWRCYSLEELDFQKTNPSCIDECGNELPCQGAVPEESTHHITWTKLPSKIDEATQKFCTERQRAANDYCASEFADSLARYGPGAGDQTSQFRCIKKAAMRADAEGQCADSCKGTETCGGGRSRLDGPLSVDDVLNAHEGISEAMKSASTEC",glycan array binding signal (z-score),[3],-0.151
same,glycan array binding signal (z-score),[30],-0.234
same,glycan array binding signal (z-score),[31],-0.287
same,glycan array binding signal (z-score),[32],-0.287
same,glycan array binding signal (z-score),[33],-0.243
same,glycan array binding signal (z-score),[34],0.435
same,glycan array binding signal (z-score),[35],2.31
same,glycan array binding signal (z-score),[36],-0.287
same,glycan array binding signal (z-score),[37],8.12
same,glycan array binding signal (z-score),[38],-0.038
"MIC1 (Neospora caninum), Q8WRS0 (protein) AGAKTYGEASQPSASARSLQGALDTWCQEVFKKLCDDGYSKMCIPANQVVARQGLGRKDQQKLVWRCYDSAAFLAEGDENNVLSCVDDCGVSIPCPGGVDRDNSTHATRHDELSQLIKEGVVRYCSGFQAAANSYCNKRYPGTVARKSKGFGHKEPVKWRCYKPESLLFSVFSECVSNCGTTWSCPGGRLGTATNLDKKHFTDESGILQALTSVPKACPVGLVCLPRDQNPPACLDDNGNVPE",glycan array binding signal (z-score),[2],-0.344
same,glycan array binding signal (z-score),[39],-0.441
same,glycan array binding signal (z-score),[30],-0.422
same,glycan array binding signal (z-score),[40],-0.441
same,glycan array binding signal (z-score),[41],-0.359
same,glycan array binding signal (z-score),[34],0.848
same,glycan array binding signal (z-score),[42],6.08
same,glycan array binding signal (z-score),[35],4.92
same,glycan array binding signal (z-score),[43],0.538
same,glycan array binding signal (z-score),[44],-0.166
same,glycan array binding signal (z-score),[45],-0.291
same,glycan array binding signal (z-score),[46],-0.428
